# According to article PMC7862700, “An all-to-all approach to the identification of sequence-specific readers for epigenetic DNA modifications on cytosine”:
# Key:
# Experiment in all cases: DAPPL (digital affinity profiling via proximity ligation, sequencing); 10 mM Tris-HCl pH 7.5, 50 mM NaCl, 1 mM DTT, 4% glycerol, room temperature, 30 min; GST-TFs on glutathione beads, 16-mer random dsDNA library, 0.1% formaldehyde crosslink after washing; high values mean tight binding
# [1] = molecular target: T1, FEV (Homo sapiens, UniProt Q99581 1-238); conditions: protein: recombinant; tags: N-terminal GST; dsDNA, one strand shown
# T1 sequence: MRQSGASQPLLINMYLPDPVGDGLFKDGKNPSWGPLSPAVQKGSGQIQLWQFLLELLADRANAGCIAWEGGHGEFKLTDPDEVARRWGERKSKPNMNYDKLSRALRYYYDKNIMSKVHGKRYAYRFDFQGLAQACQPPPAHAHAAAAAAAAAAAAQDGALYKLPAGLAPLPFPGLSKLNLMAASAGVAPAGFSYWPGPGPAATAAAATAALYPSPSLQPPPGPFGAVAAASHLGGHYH
# In short: (§1)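 Binding signal is each hexamer's read frequency for a factor divided by its frequency in the tag-only sample. The factors were GST-fused human transcription factors from yeast, captured on glutathione beads, DNA-barcoded and pooled with that sample. Pools were incubated with 200 nmole of a random double-stranded 16-mer DNA library in Tris/NaCl/DTT/glycerol buffer at room temperature for 30 min, then washed, crosslinked with 0.1% formaldehyde, proximity-ligated with BsaI/T4 ligase (1 h, 37 °C), PCR-amplified and sequenced on an Illumina NextSeq500.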
# [2] = molecular target: ETV5 (Homo sapiens, UniProt P41161 1-510); conditions: protein: recombinant; tags: N-terminal GST; dsDNA, one strand shown
# In short: as §1
# [3] = molecular target: HSF1 (Homo sapiens, UniProt Q00613 1-529); conditions: protein: recombinant; tags: N-terminal GST; chain copies: 3; dsDNA, one strand shown
# In short: as §1
# [4] = molecular target: T2, SPIC (Homo sapiens, UniProt Q8N5J4 1-248); conditions: protein: recombinant; tags: N-terminal GST; dsDNA, one strand shown
# T2 sequence: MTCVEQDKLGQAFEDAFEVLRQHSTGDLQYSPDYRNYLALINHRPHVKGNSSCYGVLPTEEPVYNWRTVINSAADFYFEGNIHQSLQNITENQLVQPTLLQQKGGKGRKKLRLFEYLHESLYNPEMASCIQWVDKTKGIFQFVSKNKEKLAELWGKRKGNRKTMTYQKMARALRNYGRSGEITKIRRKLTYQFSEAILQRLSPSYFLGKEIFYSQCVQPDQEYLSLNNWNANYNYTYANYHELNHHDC
# In short: as §1
# [5] = molecular target: ELF4 (Homo sapiens, UniProt Q99607 1-663); conditions: protein: recombinant; tags: N-terminal GST; dsDNA, one strand shown
# In short: as §1
# [6] = molecular target: T3, ELK4 (Homo sapiens, UniProt P28324-2 1-405); conditions: protein: recombinant; tags: N-terminal GST; dsDNA, one strand shown
# T3 sequence: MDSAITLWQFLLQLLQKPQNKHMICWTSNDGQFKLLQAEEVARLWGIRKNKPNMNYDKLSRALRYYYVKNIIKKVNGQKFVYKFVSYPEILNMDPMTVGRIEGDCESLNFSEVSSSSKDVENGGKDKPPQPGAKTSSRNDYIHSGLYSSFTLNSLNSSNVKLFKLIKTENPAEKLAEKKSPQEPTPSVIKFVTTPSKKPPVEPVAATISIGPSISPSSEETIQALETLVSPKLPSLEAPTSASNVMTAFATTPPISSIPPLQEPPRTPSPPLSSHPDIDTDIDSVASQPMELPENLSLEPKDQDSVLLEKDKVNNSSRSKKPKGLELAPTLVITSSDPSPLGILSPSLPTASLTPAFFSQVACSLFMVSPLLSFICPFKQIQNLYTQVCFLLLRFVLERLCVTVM
# In short: as §1
# [7] = molecular target: T4, ETV2 (Homo sapiens, UniProt O00321 1-342); conditions: protein: recombinant; tags: N-terminal GST; dsDNA, one strand shown
# T4 sequence: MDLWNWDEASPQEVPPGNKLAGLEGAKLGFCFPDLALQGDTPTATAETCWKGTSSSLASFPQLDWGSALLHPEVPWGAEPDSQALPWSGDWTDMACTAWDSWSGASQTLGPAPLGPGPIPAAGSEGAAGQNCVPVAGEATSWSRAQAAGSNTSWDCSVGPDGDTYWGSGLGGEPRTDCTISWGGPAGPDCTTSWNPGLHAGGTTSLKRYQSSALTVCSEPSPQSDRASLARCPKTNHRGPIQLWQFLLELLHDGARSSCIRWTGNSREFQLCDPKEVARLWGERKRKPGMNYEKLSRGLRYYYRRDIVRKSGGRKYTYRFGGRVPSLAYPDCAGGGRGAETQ
# In short: as §1
# [8] = molecular target: T5, ELF3 (Homo sapiens, UniProt P78545 1-371); conditions: protein: recombinant; tags: N-terminal GST; dsDNA, one strand shown
# T5 sequence: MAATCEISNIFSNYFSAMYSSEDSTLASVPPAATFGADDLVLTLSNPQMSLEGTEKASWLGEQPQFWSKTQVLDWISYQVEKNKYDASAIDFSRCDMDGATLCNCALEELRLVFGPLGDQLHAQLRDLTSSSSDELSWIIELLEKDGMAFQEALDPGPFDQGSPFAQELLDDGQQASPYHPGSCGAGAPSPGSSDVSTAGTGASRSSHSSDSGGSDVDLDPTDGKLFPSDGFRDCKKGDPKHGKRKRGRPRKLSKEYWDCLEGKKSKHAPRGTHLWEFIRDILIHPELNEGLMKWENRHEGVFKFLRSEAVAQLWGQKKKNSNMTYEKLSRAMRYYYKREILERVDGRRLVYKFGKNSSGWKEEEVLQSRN
# In short: as §1
# [9] = molecular target: CRX (Homo sapiens, UniProt O43186 1-299); conditions: protein: recombinant; tags: N-terminal GST; dsDNA, one strand shown
# In short: as §1
# [10] = molecular target: ETV1 (Homo sapiens, UniProt P50549 1-477); conditions: protein: recombinant; tags: N-terminal GST; dsDNA, one strand shown
# In short: as §1
# [11] = molecular target: T6, ERF (Homo sapiens, UniProt P50548 1-548); conditions: protein: recombinant; tags: N-terminal GST; dsDNA, one strand shown
# T6 sequence: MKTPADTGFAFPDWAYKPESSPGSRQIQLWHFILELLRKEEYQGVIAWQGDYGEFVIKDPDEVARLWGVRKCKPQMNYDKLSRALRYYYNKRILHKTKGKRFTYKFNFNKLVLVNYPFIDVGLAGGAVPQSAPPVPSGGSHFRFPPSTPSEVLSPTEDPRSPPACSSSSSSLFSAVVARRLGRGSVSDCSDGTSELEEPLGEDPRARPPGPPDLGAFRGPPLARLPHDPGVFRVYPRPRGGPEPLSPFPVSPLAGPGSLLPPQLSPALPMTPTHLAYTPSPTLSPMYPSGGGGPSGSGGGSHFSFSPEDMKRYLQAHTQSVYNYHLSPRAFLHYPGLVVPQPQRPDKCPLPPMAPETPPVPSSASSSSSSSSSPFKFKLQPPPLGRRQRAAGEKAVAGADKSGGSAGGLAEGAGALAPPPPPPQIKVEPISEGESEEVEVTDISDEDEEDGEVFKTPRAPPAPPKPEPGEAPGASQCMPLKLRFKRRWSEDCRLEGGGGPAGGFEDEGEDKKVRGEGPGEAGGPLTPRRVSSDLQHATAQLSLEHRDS
# In short: as §1
# [12] = molecular target: T7, ETV3L (Homo sapiens, UniProt Q6ZN32 1-361); conditions: protein: recombinant; tags: N-terminal GST; dsDNA, one strand shown
# T7 sequence: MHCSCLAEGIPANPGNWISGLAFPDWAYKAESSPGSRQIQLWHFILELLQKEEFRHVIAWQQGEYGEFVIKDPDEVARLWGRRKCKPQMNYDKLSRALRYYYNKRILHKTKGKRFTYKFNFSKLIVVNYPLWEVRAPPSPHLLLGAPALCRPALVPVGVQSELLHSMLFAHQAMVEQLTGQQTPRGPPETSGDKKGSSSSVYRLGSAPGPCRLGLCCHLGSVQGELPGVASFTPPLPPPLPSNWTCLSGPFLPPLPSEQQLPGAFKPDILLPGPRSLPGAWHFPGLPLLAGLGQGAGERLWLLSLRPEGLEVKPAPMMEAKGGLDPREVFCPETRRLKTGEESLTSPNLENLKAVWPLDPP
# In short: as §1
# [13] = molecular target: T8, ETS2 (Homo sapiens, UniProt P15036 1-469); conditions: protein: recombinant; tags: N-terminal GST; dsDNA, one strand shown
# T8 sequence: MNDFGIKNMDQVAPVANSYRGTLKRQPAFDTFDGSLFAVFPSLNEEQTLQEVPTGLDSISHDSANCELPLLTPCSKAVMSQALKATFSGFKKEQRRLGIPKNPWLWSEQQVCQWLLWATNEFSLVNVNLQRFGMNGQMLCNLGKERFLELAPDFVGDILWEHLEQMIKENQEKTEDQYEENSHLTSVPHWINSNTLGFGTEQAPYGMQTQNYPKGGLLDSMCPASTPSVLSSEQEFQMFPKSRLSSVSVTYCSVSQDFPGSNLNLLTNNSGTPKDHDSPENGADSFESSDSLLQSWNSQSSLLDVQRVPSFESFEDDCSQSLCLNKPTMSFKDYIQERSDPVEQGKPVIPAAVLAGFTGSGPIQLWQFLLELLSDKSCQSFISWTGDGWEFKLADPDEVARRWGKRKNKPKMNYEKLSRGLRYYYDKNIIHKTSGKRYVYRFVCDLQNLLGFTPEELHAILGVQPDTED
# In short: as §1
# [14] = molecular target: T9, SPDEF (Homo sapiens, UniProt O95238 1-335); conditions: protein: recombinant; tags: N-terminal GST; dsDNA, one strand shown
# T9 sequence: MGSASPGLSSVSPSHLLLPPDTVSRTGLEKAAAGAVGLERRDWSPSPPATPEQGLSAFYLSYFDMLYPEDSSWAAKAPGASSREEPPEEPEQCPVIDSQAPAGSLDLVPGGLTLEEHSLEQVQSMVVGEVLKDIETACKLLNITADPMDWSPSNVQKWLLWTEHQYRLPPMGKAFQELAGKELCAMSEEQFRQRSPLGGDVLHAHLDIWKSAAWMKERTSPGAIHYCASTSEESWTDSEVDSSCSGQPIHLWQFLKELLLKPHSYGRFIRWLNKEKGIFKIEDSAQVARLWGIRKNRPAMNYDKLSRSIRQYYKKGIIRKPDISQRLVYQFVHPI
# In short: as §1
# [15] = molecular target: T10, ETV7 (Homo sapiens, UniProt Q9Y603 1-341); conditions: protein: recombinant; tags: N-terminal GST; dsDNA, one strand shown
# T10 sequence: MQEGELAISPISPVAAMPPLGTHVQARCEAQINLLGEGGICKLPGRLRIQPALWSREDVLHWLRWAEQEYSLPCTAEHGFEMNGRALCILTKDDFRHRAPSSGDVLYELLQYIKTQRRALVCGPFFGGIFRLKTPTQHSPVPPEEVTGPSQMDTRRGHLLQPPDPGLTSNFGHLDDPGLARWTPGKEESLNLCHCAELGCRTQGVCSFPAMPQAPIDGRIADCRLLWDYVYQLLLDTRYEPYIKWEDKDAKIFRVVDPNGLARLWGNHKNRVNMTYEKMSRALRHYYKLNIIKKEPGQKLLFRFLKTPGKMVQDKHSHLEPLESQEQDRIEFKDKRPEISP
# In short: as §1
# [16] = molecular target: T11, ELF5 (Homo sapiens, UniProt Q9UKW6-2 1-255); conditions: protein: recombinant; tags: N-terminal GST; dsDNA, one strand shown
# T11 sequence: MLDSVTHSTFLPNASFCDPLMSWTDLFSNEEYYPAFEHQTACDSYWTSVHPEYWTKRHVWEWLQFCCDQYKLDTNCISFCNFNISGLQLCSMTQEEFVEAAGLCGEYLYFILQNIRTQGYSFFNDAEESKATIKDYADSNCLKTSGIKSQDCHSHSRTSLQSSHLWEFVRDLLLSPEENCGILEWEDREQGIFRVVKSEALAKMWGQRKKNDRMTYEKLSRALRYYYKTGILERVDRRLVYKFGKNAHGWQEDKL
# In short: as §1
# [17] = molecular target: T12, ETV3 (Homo sapiens, UniProt P41162-2 1-143); conditions: protein: recombinant; tags: N-terminal GST; dsDNA, one strand shown
# T12 sequence: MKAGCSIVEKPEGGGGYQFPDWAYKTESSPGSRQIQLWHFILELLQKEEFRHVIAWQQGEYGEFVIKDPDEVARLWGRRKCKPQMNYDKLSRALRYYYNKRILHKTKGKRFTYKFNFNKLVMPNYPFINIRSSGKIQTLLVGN
# In short: as §1
# [18] = molecular target: ETV6 (Homo sapiens, UniProt P41212 1-452); conditions: protein: recombinant; tags: N-terminal GST; dsDNA, one strand shown
# In short: as §1
# Chain of HSF1 (Q00613 whole entry): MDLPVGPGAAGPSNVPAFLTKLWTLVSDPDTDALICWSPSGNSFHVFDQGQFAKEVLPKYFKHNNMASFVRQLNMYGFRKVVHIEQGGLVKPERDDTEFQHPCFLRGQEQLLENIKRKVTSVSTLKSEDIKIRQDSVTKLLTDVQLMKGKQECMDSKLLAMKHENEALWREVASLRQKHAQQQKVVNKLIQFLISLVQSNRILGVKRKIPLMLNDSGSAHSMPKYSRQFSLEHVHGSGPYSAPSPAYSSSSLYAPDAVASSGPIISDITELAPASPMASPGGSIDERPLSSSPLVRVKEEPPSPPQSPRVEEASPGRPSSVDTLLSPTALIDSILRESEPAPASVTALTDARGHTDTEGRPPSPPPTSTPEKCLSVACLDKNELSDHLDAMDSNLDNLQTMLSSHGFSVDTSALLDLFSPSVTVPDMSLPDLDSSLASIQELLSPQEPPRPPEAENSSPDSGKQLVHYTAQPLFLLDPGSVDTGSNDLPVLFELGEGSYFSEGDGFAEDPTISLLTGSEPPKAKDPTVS
# Chain of ETV1 (P50549 whole entry): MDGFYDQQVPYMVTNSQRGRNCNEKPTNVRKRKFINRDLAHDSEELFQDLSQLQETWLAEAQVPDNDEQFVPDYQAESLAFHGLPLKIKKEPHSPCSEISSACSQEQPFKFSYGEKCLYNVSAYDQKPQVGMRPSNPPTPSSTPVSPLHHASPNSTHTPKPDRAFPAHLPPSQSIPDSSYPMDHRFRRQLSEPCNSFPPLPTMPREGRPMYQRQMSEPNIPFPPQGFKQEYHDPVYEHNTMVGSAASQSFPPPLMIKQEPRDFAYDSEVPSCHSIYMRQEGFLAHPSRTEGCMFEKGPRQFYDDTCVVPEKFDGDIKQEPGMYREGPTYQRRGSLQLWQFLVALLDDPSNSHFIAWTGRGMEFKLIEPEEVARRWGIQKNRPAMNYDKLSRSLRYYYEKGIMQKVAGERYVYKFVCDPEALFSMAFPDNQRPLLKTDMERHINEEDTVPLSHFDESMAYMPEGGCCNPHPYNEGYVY
# Chain of ETV5 (P41161 whole entry): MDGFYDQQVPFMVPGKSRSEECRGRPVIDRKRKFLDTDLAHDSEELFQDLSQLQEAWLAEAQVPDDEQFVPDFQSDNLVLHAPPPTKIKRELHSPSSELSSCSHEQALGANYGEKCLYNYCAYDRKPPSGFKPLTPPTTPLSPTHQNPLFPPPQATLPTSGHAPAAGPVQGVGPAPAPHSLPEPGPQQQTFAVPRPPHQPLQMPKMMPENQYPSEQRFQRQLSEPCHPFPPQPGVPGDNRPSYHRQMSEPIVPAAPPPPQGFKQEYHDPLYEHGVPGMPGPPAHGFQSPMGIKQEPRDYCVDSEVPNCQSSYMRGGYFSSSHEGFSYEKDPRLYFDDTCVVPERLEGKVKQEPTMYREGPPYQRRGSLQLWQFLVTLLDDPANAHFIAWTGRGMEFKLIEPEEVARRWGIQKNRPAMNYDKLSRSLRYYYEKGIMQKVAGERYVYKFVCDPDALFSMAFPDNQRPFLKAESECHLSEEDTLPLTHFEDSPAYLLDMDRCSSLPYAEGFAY
# Chain of CRX (O43186 whole entry): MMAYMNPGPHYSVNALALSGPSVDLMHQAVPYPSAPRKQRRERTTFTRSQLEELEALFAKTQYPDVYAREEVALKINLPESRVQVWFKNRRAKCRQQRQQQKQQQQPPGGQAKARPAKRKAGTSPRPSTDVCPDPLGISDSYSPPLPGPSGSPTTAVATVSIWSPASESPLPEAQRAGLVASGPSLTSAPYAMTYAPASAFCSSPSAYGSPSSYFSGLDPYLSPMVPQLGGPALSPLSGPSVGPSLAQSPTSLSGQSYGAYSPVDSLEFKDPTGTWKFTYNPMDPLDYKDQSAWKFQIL
# Chain of ETV6 (P41212 whole entry): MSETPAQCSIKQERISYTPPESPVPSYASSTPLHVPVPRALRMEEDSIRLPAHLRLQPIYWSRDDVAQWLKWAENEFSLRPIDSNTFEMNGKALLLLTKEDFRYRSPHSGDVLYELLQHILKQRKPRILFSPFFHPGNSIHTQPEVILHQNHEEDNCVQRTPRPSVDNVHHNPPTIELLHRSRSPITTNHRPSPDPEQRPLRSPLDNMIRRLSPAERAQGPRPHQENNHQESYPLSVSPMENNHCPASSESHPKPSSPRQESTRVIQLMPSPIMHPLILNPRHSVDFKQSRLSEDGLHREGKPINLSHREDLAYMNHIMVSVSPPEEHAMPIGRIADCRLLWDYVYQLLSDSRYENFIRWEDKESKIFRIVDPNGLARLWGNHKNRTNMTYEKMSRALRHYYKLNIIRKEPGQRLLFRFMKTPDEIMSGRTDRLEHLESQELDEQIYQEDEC
# Chain of ELF4 (Q99607 whole entry): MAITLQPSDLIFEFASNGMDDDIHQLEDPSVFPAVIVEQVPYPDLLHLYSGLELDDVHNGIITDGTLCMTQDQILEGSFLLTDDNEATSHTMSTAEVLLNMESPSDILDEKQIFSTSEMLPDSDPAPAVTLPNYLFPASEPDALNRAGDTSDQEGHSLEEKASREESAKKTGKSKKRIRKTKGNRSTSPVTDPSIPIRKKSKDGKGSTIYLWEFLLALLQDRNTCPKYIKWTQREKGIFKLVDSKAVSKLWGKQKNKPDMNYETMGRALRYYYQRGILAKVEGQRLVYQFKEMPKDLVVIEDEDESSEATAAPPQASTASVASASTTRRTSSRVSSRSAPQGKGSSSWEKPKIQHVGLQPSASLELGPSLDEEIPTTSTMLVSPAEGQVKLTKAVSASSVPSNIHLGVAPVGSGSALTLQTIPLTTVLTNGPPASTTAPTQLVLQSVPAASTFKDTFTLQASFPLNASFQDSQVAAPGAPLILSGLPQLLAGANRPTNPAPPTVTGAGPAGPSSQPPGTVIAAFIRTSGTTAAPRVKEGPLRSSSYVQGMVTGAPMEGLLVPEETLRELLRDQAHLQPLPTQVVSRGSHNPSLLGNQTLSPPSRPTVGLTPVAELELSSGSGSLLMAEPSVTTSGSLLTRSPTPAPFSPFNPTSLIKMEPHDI
sequence,measurement,setting,value
ATCTTA,binding signal,[1],"1.1 fold enrichment (6-mer frequency, TF over GST control)"
same,binding signal,[2],"1.1 fold enrichment (6-mer frequency, TF over GST control)"
same,binding signal,[3],"1.47 fold enrichment (6-mer frequency, TF over GST control)"
same,binding signal,[4],"1.05 fold enrichment (6-mer frequency, TF over GST control)"
same,binding signal,[5],"1.1 fold enrichment (6-mer frequency, TF over GST control)"
same,binding signal,[6],"1.18 fold enrichment (6-mer frequency, TF over GST control)"
same,binding signal,[7],"1.12 fold enrichment (6-mer frequency, TF over GST control)"
same,binding signal,[8],"1.12 fold enrichment (6-mer frequency, TF over GST control)"
same,binding signal,[9],"2.11 fold enrichment (6-mer frequency, TF over GST control)"
same,binding signal,[10],"1.12 fold enrichment (6-mer frequency, TF over GST control)"
same,binding signal,[11],"1.1 fold enrichment (6-mer frequency, TF over GST control)"
same,binding signal,[12],"1.1 fold enrichment (6-mer frequency, TF over GST control)"
same,binding signal,[13],"1.12 fold enrichment (6-mer frequency, TF over GST control)"
same,binding signal,[14],"1.12 fold enrichment (6-mer frequency, TF over GST control)"
same,binding signal,[15],"1.18 fold enrichment (6-mer frequency, TF over GST control)"
same,binding signal,[16],"1.11 fold enrichment (6-mer frequency, TF over GST control)"
same,binding signal,[17],"1.04 fold enrichment (6-mer frequency, TF over GST control)"
same,binding signal,[18],"1.14 fold enrichment (6-mer frequency, TF over GST control)"
